Assay [1] in a line: inhibitors of TNFa-induced NFkB p65 translocation, primary screen, imaging, HUVEC, MLSMR starter and 10KST1 sets (AID 438;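 active = inhibition above 20% together with a positive visual image hit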;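 also: compound added about 3h40 before a 20 min TNFalpha stimulation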;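 as to inhibition: signal is the nuclear over cytoplasmic p65 intensity ratio per well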). The following applies: HUVEC TNFa-induced p65 nuclear translocation; cell count: measured here: nuclei count (cytotoxicity indicator), at 2.08 µM; inhibition: at 2 µM, stronger effect = higher value, 0% TNFa-plus-vehicle, 100% no-TNFa wells.
Assay [2] in a line: reduction of polyQ htt aggregates in cells – imaging, exon1htt(103Q)mCFP cells, high-content imaging, primary screen (AID 483;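 active = visual image review flags a hit and inhibition of aggregation exceeds 20%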;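 also: compound exposure lasted 3 days before fixation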;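 as to nuclei count: percent of the per-plate median nuclei count of sample wells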). The following applies: exon1htt(103Q)mCFP cell line, aggregate imaging, at 2 µM; inhibition of aggregation: stronger effect = higher value; nuclei count: measured here: cell count, toxicity.
A short description of assay [3]: endothelial E-selectin expression blockers – imaging, HUVEC, immunofluorescence, MLSMR starter and 10KST1 sets, primary screen (AID 487;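 active = visually confirmed hit in the image check and inhibition above 20%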;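 as to inhibition: signal is fraction of cell area covered by stained E-selectin grains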;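 as to nuclei count: 100% = median nuclei count of all wells on the same plate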). To be noted: HUVEC TNFalpha-induced E-selectin immunofluorescence imaging, at 2 µM; inhibition: stronger effect = higher value; nuclei count: measured here: cell number, toxicity.
The target of assay [4] is Voltage-gated potassium channel subunit beta-2 (Rattus norvegicus) (UniProt P62483). Nature of the assay: inhibitors of rat Kvbeta2 reductase activity – biochemical, NADPH fluorescence, primary screen (AID 622;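 active = fluorescence slope higher than the sample average by over 3 SD, cut at about -0.22 in these data, passing the limit was not always enough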;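 also: slope of raw intensity against log time taken from 70 to 1610 s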). To be noted: recombinant KvBeta, 4-cyanobenzaldehyde reduction, at 10 µM, stronger effect = higher value.
For assay [5] the target is unchanged. Nature of the assay: enhancers of rat Kvbeta2 NADPH turnover – biochemical, NADPH fluorescence, primary screen (AID 623;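 active = NADPH fluorescence slope more negative than the mean of all samples by about 3 SD, 99.7% confidence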;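 also: fluorescence intensity change per second fitted from 20 to 320 s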). To be noted: Recombinant KvBeta, NADPH fluorescence decrease slope, 10 min; at 10 µM; stronger effect = lower value.
The target in assay [6] is Alpha-2C adrenergic receptor (Homo sapiens) (UniProt P18825). Description: compounds altering alpha2C-coupled GIRK flux – cell-based, HEK293 alpha2C/GIRK1/2, thallium flux, primary screen (AID 624).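 Also: slope of fluorescence ratio to pre-addition baseline per second over 15 to 24 s.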 The following applies: thallium flux BTC fluorescence, at 10 µM, actives lie on both sides.
Assay [7] is described as follows: blockers of RIG-like receptor reporter activation – cell-based, Sendai virus stimulus, luciferase, 10K MLSCN set, TLR/RLR signaling modifier project, primary screen (AID 602276;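 active = inhibition at or above 50% at 10 µM; inactive = inhibition below 50%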;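 also: firefly luciferase from ISG56 promoter only with Renilla not read in this screen; 0% = Sendai virus plus DMSO and 100% = medium plus DMSO without virus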). To be noted: HEK293 RL24 IRF3 luciferase reporter, at 10 µM, stronger effect = higher value.
Assay [8] in a line: TLR3 IRF3 reporter activation blockers – cell-based, poly I:C stimulus, luciferase, 10K MLSCN set, primary screen (AID 602277;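 active = inhibition of the reporter signal at or above 50%; inactive = inhibition below 50%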). To be noted: HEK293-TLR3 RL24 IRF3 luciferase reporter, at 10 µM, stronger effect = higher value.

Activity calls are given as the source filed them.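 The calls were made as follows, unless noted: active = fluorescence slope after compound addition differing from the mean of all screened samples at 99.7% confidence, in either direction; inactive = the rest.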

Sequence of Voltage-gated potassium channel subunit beta-2 (Rattus norvegicus) (P62483 whole entry, looked up): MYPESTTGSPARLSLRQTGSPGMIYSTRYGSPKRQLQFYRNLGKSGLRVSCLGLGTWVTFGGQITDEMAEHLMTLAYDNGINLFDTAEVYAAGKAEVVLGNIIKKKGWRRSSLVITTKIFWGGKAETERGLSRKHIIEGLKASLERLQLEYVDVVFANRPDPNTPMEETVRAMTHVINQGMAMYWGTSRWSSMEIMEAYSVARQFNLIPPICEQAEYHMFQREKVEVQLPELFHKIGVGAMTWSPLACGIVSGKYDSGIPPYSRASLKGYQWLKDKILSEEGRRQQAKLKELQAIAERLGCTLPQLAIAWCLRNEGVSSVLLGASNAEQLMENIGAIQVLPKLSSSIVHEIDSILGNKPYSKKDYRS
Sequence of Alpha-2C adrenergic receptor (Homo sapiens) (P18825 whole entry, looked up): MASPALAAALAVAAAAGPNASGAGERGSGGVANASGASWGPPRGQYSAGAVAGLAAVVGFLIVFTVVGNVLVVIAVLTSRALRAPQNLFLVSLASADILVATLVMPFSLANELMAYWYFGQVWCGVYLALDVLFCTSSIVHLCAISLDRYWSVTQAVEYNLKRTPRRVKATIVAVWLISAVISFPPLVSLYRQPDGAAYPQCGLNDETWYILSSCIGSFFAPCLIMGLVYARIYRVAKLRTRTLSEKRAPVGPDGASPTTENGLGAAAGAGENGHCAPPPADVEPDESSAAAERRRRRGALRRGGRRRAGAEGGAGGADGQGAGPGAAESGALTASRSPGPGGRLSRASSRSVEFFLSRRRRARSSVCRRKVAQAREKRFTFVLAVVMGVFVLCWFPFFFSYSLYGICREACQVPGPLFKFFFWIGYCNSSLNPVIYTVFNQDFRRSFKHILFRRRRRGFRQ

In the case of `CCN(CC)CCN1C(=O)C(O)=C(C(=O)c2cccs2)C1c1ccc(C)o1` (centres undefined), the cell count in assay [1] is 343. In addition, the inhibition in assay [1] was 12.4% (inactive); in assay [3] it was -153% (inactive); in assay [7], 2.4% (inactive); in assay [8], -5.17% (inactive). Further, the inhibition of aggregation in assay [2] is -10.4% (inactive). Moreover, the results for the nuclei count in assay [2] and in assay [3] were 91.9% and 111%, respectively. Further, in assay [4], the fluorescence slope was -0.411 (inactive). In assay [5], the NADPH fluorescence slope is -3.6e-05 (inactive). Further, the slope in assay [6] was 0.00478 (inactive).

As for `Cc1noc(C(=O)Nc2ccc3c(c2)OCO3)c1Cl`, in assay [1], the cell count was determined as 763. Further, the inhibition in assay [1] was 0% (inactive); in assay [3], -40.9% (inactive); in assay [7], -21.3% (inactive); in assay [8], -27.6% (inactive). The inhibition of aggregation in assay [2] is -14.1% (inactive). In addition, the values for the nuclei count in assay [2] and in assay [3] were 129% and 108%, respectively. Besides, the fluorescence slope in assay [4] is -0.419 (inactive). Also, in assay [5], the NADPH fluorescence slope was -6.4e-05 (inactive). Besides, the slope in assay [6] is 0.00438 (inactive).

Consider `Cc1ccc(-c2ccc(=O)n(CCC(=O)NCCN3CCCCC3C)n2)cc1` (centres undefined), for which, in assay [1], the cell count was determined as 216. In addition, the inhibition in assay [1] is 4.2% (inactive); in assay [3], -4.1% (inactive); in assay [7], 1.11% (inactive); in assay [8], 2.82% (inactive). Further, in assay [2], the inhibition of aggregation is -7.7% (inactive). In addition, the values for the nuclei count in assay [2] and in assay [3] were 86.5% and 100%, respectively. The fluorescence slope in assay [4] is -0.442 (inactive). Also, in assay [5], the NADPH fluorescence slope was -2.5e-05 (inactive). Also, the slope in assay [6] was 0.00419 (inactive).

With `CCCN(CCC)CCNC(=O)c1cc2c(=O)n(C)c3ccccc3c2n1C`, the cell count in assay [1] came to 627. Further, the inhibition was 0% (inactive) in assay [1], -57.7% (inactive) in assay [3], 27.9% (inactive) in assay [7] and 68.2% (active) in assay [8]. The inhibition of aggregation in assay [2] was -18.3% (inactive). The nuclei count in assay [2] was determined as 109%; in assay [3], 112%. Further, the fluorescence slope in assay [4] is -0.456 (inactive). The NADPH fluorescence slope in assay [5] is -7.5e-05 (inactive). Further, the slope in assay [6] is 0.00528 (inactive).

As for `N#Cc1nc(-c2ccccc2Cl)oc1N1CCOCC1`, the cell count in assay [1] came to 332. The inhibition in assay [1] was 5% (inactive); in assay [3] it was -53.5% (inactive); in assay [7], 5.17% (inactive); in assay [8], -5.75% (inactive). Besides, in assay [2], the inhibition of aggregation was 10.4% (inactive). Further, the results for the nuclei count in assay [2] and in assay [3] were 96.7% and 116%, respectively. In assay [4], the fluorescence slope is -0.356 (inactive). The NADPH fluorescence slope in assay [5] was 3.4e-06 (inactive). Further, the slope in assay [6] was 0.00468 (inactive).

As for `CCOC(=O)N1CCN(S(=O)(=O)c2cc(Cl)ccc2Cl)CC1`, the cell count in assay [1] turned out to be 357. Further, the inhibition in assay [1] was 5.2% (inactive); in assay [3], -221% (inactive); in assay [7], 14.8% (inactive); in assay [8], 18.5% (inactive). In addition, in assay [2], the inhibition of aggregation was 29.4% (inactive). The results for the nuclei count in assay [2] and in assay [3] were 95.3% and 106%, respectively. The fluorescence slope in assay [4] is -0.62 (inactive). In assay [5], the NADPH fluorescence slope was -2.7e-05 (inactive). The slope in assay [6] is 0.00556 (inactive).

For `O=C(NCC(F)(F)F)Nc1cccnc1`, the cell count in assay [1] was 309. Also, the inhibition is 6.5% (inactive) in assay [1], -117% (inactive) in assay [3], -2.55% (inactive) in assay [7] and 3.81% (inactive) in assay [8]. For the same compound, the inhibition of aggregation in assay [2] was -5.6% (inactive). In addition, the nuclei count in assay [2] was found to be 100%; in assay [3], 119%. Moreover, the fluorescence slope in assay [4] was -0.318 (inactive). The NADPH fluorescence slope in assay [5] was -5.2e-05 (inactive). Besides, the slope in assay [6] was 0.00372 (inactive).

As to `Cc1cc(C)n(-c2cc(N3CCOCC3)ncn2)n1`, the cell count in assay [1] amounted to 690. The inhibition in assay [1] was -9.8% (inactive); in assay [3] it was -69.3% (inactive); in assay [7], 2.82% (inactive); in assay [8] it was 0.822% (inactive). Besides, in assay [2], the inhibition of aggregation is 3% (inactive). The nuclei count in assay [2] is 89.8%; in assay [3] it was 125%. For the same compound, in assay [4], the fluorescence slope was -0.436 (inactive). Besides, the NADPH fluorescence slope in assay [5] is -3.4e-06 (inactive). In assay [6], the slope was 0.00484 (inactive).

As for `O=C(Nc1nnc(-c2ccc(Cl)cc2)o1)C1CCCCC1`, in assay [1], the cell count turned out to be 673. The inhibition is 1.8% (inactive) in assay [1], -21.5% (inactive) in assay [3], 6.6% (inactive) in assay [7] and 3.98% (inactive) in assay [8]. Further, the inhibition of aggregation in assay [2] was 18.6% (inactive). Also, the nuclei count is 96.8% in assay [2] and 115% in assay [3]. Also, in assay [4], the fluorescence slope was -0.443 (inactive). Also, in assay [5], the NADPH fluorescence slope is -6.8e-05 (inactive). For the same compound, in assay [6], the slope was 0.00624 (inactive).

As for `N#C/C(=C(/O)CN1CCOCC1)c1nc2ccccc2s1`, the cell count in assay [1] amounted to 794. Also, the inhibition in assay [1] is 2.1% (inactive); in assay [3], -126% (inactive); in assay [7] it was -15.8% (inactive); in assay [8], -1.7% (inactive). Also, the inhibition of aggregation in assay [2] is -5.9% (inactive). For the same compound, the figures for the nuclei count in assay [2] and in assay [3] were 104% and 129%, respectively. In assay [4], the fluorescence slope is -0.452 (inactive). In assay [5], the NADPH fluorescence slope is 4.4e-05 (inactive). Besides, in assay [6], the slope was 0.00349 (inactive).

With `COc1cccc(-c2nc(CS(=O)(=O)CC(=O)N3CCc4ccccc4C3)c(C)o2)c1`, the cell count in assay [1] was found to be 813. The inhibition is -17.7% (inactive) in assay [1], -74.3% (inactive) in assay [3], 6.4% (inactive) in assay [7] and 16% (inactive) in assay [8]. For the same compound, the inhibition of aggregation in assay [2] was -2% (inactive). In addition, the nuclei count in assay [2] is 93%; in assay [3] it was 117%. In assay [4], the fluorescence slope was -0.522 (inactive). Besides, the NADPH fluorescence slope in assay [5] was -1.8e-05 (inactive). Moreover, in assay [6], the slope is 0.00747 (inactive).

Regarding `CCn1c(C(C#N)/C(=N\S(=O)(=O)c2cccs2)c2ccccc2)nc2ccccc21` (centres undefined), the cell count in assay [1] is 694. Also, the inhibition in assay [1] is 25.4% (active); in assay [3] it was -188% (inactive); in assay [7], 10.5% (inactive); in assay [8], 40.9% (inactive). For the same compound, the inhibition of aggregation in assay [2] was -17.3% (inactive). The figures for the nuclei count in assay [2] and in assay [3] were 94.2% and 119%, respectively. Further, the fluorescence slope in assay [4] was -0.493 (inactive). In assay [5], the NADPH fluorescence slope was -3.2e-06 (inactive). Moreover, the slope in assay [6] was 0.00669 (inactive).

`Cc1nc2sc(C(c3ccco3)N3CCN(c4ccccc4F)CC3)c(O)n2n1` (centres undefined): the cell count in assay [1] was 226. Also, the inhibition in assay [1] is -5.9% (inactive); in assay [3] it was -0.8% (inactive); in assay [7] it was 7.27% (inactive); in assay [8], 10.5% (inactive). Besides, in assay [2], the inhibition of aggregation was 3.8% (inactive). Also, the nuclei count in assay [2] turned out to be 104%; in assay [3], 114%. Further, the fluorescence slope in assay [4] is -0.436 (inactive). For the same compound, the NADPH fluorescence slope in assay [5] is -6.1e-06 (inactive). The slope in assay [6] is 0.00573 (inactive).

With `CCOC(=O)C1CCCN(C(=O)c2cc3c(=O)n4cccc(C)c4nc3n2C)C1` (centres undefined), the cell count in assay [1] was determined as 218. The inhibition is -6% (inactive) in assay [1], 75.9% (active) in assay [3], 17.9% (inactive) in assay [7] and 23.7% (inactive) in assay [8]. Besides, the inhibition of aggregation in assay [2] is 3.5% (inactive). For the same compound, the nuclei count in assay [2] stood at 91.5%; in assay [3], 66.5%. In addition, the fluorescence slope in assay [4] is -0.467 (inactive). The NADPH fluorescence slope in assay [5] was -1.3e-05 (inactive). In addition, the slope in assay [6] was 0.00547 (inactive).

The values above are taken from PubChem BioAssay.
